Test results from PubChem BioAssay AID488890 (Southern Research Specialized Biocontainment Screening …, 2010).
In all, about 320,000 compounds went through this assay and about 1,300 (0.41%) were called active. Roughly 3% stayed inconclusive and do not appear here. The rule behind the calls is not given here. A selection follows. Results with a measured potency or affinity are listed apart.

Test: growth inhibition of non-replicating M. tuberculosis (AID 488890);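 note: plate controls were DMSO cells for no effect and high antibiotic wells for full effect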
Conditions: Mycobacterium tuberculosis non-replicating, at 25 µM, stronger effect = higher value

Structure (SMILES)	inhibition
Cc1ccc(C)c(OCCCNCc2ccccc2)c1	32.5%
Brc1ccccc1OCCNCc1ccccc1	32.1%
CCc1sc(C(=O)Nc2ccc3c(c2)OCO3)cc1C	61.2%
O=C(Nc1ccc2c(c1)OCO2)c1cccs1	21.2%
O=C(N/N=C/c1c(Nc2cccc(C(F)(F)F)c2)nc2ccccn2c1=O)c1ccccc1[N+](=O)[O-]	-6.01%
CN(C)c1ccccc1C(=O)c1ccccc1N(C)C	9.64%
O=[N+]([O-])c1ccccc1Oc1cnc2ccccc2n1	46.2%
Oc1ccc(Cl)cc1C1=NNC(c2cc(Br)cc3c2OCOC3)C1 (stereo unspecified)	61.3%
Oc1ccccc1C1CC(c2cccs2)=NC(c2ccc(Cl)cc2)N1 (stereo unspecified)	73.4%
COC(=O)C1=C(C(=O)OC)[C@@H]2N(Cc3ccccc3)c3ccccc3[C@@]23C[C@@H](C(=O)OC)N(C(=O)c2cccs2)C3=N1	21.8%
CC1CCc2c(C(=O)NCCCN3CCOCC3)csc2C1 (stereo unspecified)	-0.86%
COc1cc(NS(=O)(=O)c2csc(C(N)=O)c2)cc(OC)c1	2.46%
COc1ccc(C)c2sc(N(CCN(C)C)C(=O)c3ccc4ccccc4c3)nc12	28.4%
Cc1cccnc1NC(=O)COc1ccc2c(c1)CCC2	70.6%
Cc1cc(NC(=O)COC(=O)COc2ccc3c(c2)CCC3)no1	10.3%
Cc1ccc(NC(=O)COc2ccc3oc4c(c3c2)CCCC4)nc1	57.5%
Cc1ccc(CNC(=O)COc2ccc3c(c2)CCC3)cc1	55.2%
CC(=O)Nc1ccc(NC(=O)COc2ccc3c(c2)CCC3)cc1	79.7%
CCOc1ccc(NC(=O)COc2ccc3c(c2)CCC3)cc1OC	66.5%
CC(C)C[C@@H](CSc1ccccc1)N1CCN(CCc2ccccc2)CCC1=O	31%
Fc1cccc(Cl)c1/C=C/c1cnc2ccccc2n1	13.9%
COc1ccc(-c2noc(CN(C)CCC3CCCCO3)n2)cc1 (stereo unspecified)	17.2%
COC(=O)C1=CN(c2ccc(OC)cc2)C=C(C(=O)OC)C1c1cccc(F)c1	26.1%
COc1ccc(N2C(=O)CSC2c2cccc(F)c2)cc1 (stereo unspecified)	1.65%

Structure (SMILES)	inhibition
COc1ccccc1N(CC(=O)NCC1CCCO1)C(=O)CCC(=O)Nc1nccs1 (stereo unspecified)	1.91%
Cc1nc2ccccc2c(=O)n1-c1cc(F)ccc1F	10.4%
Nc1ccccc1C(=O)c1ccccc1	-8.33%
Nc1ccccc1C#Cc1ccccc1	44.7%
COc1ccc(C(=O)Cn2c(NCCO)nc3ccccc32)cc1	-8.13%
CCCCNC(=O)CCn1nc(-c2ccc(C)cc2)c2ccccc2c1=O	1.93%
Cc1cc(C(=O)N/N=C/c2ccc3ccccc3c2)n[nH]1	-9.05%
Cc1cccc(Cn2ccc(NC(=O)c3cccnc3)n2)c1	31.2%
CCOC(=O)Cn1ccc(NC(=O)c2ccc3c(c2)OCO3)n1	-2.16%
CC1CCCC(C)N1C(=O)COC(=O)c1c[nH]c2ccccc12 (stereo unspecified)	15.5%
O=C(NCCO)c1cc2cc(Cl)cc(Cl)c2oc1=O	18%
COCCNC(=O)c1cc2cc(Br)cc(OC)c2oc1=O	56%
COc1ccccc1/C=C/C(=O)OCCN1C(=O)c2ccccc2C1=O	2.64%
NC(=O)C1CCN(C(=O)NC2CC(=O)N(c3ccc4c(c3)OCCO4)C2)CC1 (stereo unspecified)	-13.4%
C/C(=N\NC(=O)c1ccc(C(=O)N/N=C(\C)c2ccco2)o1)c1ccco1	19.3%
CC(NC(=O)c1ccco1)C(=O)OCC(=O)c1ccc(Cl)s1 (stereo unspecified)	13.9%
C/C(=N\NC(=O)c1ccco1)c1ccc(C(=O)O)s1	-5.86%
CCC/C(=N/NC(=O)c1csc(C)c1C)c1ccc(Cl)s1	0.55%
O=C(COC(=O)c1ccc(Cl)nc1)NNC(=O)c1ccc(Br)cc1	6.9%
Cc1ccc(CS(=O)(=O)c2ccc(C(=O)N3CCN(c4ccccn4)CC3)cc2[N+](=O)[O-])cc1	-16.8%
CC(OC(=O)c1cccs1)C(=O)NC1CCCCC1C (stereo unspecified)	-13.9%
Cc1ccc(C(=O)OC(C)C(=O)NC2CCCCC2C)s1 (stereo unspecified)	-2.95%
COc1ccc(C(CNC(=O)C(Cc2ccccc2)NC(N)=O)N(C)C)cc1 (stereo unspecified)	3.12%
CCNC(=S)NNC(=O)c1ccncc1	65.4%

Structure (SMILES)	inhibition
CC(C)(C)C(=O)NC(=S)NNC(=O)c1ccncc1	71.7%
N/C(Cn1cncn1)=N\NC(=O)C(=O)Nc1ccccc1	18%
Nc1ccc(Oc2ccc(Br)cc2)cc1	60.5%
Nc1ccc(Br)cc1Br	-19.9%
OCc1nc2ccccc2n1/N=C/c1cccs1	-12%
Nc1nc2ccccc2n1/N=C/c1ccc([N+](=O)[O-])s1	74.1%
Cc1ccc(/C=N/n2c(C)nc3ccccc3c2=O)s1	18.6%
Cc1cc2ncn(/N=C/c3ccc4c(c3)OCO4)c2cc1C	64.7%
O=[N+]([O-])c1ccc(O)c(/C=N/n2c(CO)nc3ccccc32)c1	-11.8%
Cc1cc2ncn(/N=C/c3cccnc3)c2cc1C	55%
COc1ccc(C(=O)Nc2ccccc2)cc1S(=O)(=O)NCc1ccco1	-9.46%
Cc1ccc(S(=O)(=O)N2CCCC(C(=O)NNCC(=O)Nc3cc(F)ccc3F)C2)cc1 (stereo unspecified)	11.7%
O=C(Nc1nnc(SCc2ccccc2F)s1)C1=COCCO1	45.5%
CNC(=O)COC(=O)c1ccc([N+](=O)[O-])cc1Cl	11.7%
CCc1cc2ccc(C)cc2nc1SCC(=O)c1ccc(NC(C)=O)cc1	12%
CC(C)Oc1ccc(NC(=O)CCC(=O)O)cc1	-9.1%
Cc1ccc(NCC(=O)c2ccc(C)cc2)cc1	72.5%
CC(C)Oc1ccc(NC(N)=O)cc1	-4.08%
Cc1ccc(C(=O)CNc2ccc(Cl)cc2)cc1	74.1%
Cc1ccc(-c2nnn(CC(=O)N(c3ccccc3)C(C(=O)NCC3CCCO3)c3cccs3)n2)o1 (stereo unspecified)	-3.42%
O=C(O)C1C2C=CC(C2)C1C(=O)Nc1nccs1 (stereo unspecified)	-3.04%
COc1ccc2c(=O)c(-c3ccccc3C)c(C)oc2c1	50.8%
Cc1ccc(N2C(=O)C3C4C=CC(CNC(=S)Nc5ccc(F)cc5)(O4)C3C2=O)cc1 (stereo unspecified)	54.3%
COc1ccc(Cl)cc1S(=O)(=O)n1c([N+](=O)[O-])cnc1C	-6.01%

Structure (SMILES)	inhibition
O=C(Cc1ccc([N+](=O)[O-])cc1)Nc1ccc(Br)cn1	-0.37%
Cc1ccc(OCC(=O)NC(=S)Nc2cccc(C)n2)cc1	7.91%
O=C(COC(=O)CCOc1ccccc1)Nc1ccc(Cl)cn1	79.6%
Cc1ccc(OCC(=O)Nc2ccc([N+](=O)[O-])cn2)cc1C	-14.3%
O=C(Cc1ccc(Cl)cc1)Nc1ccc(Cl)cn1	78.1%
O=C(COC(=O)COc1ccccc1)Nc1ccc(Cl)cn1	22.1%
COc1ccc(OCC(=O)Nc2cccc(NC(=O)COc3ccc(OC)cc3)n2)cc1	-11.7%
Cc1ccc(NC(=O)Cc2ccc(Cl)cc2)nc1	27.8%
COc1ccc(-c2nnc(NC(=O)c3cc(C)on3)s2)cc1	71.9%
O=C(OCc1cc(Cl)cc2c1OCOC2)c1cccnc1Cl	14.6%
CC(C)CCNc1nc(N)c([N+](=O)[O-])c(NCCO)n1	-5.48%
CCOc1cc(C2C(C(=O)c3ccco3)=C(O)C(=O)N2CCc2ccccc2)ccc1O (stereo unspecified)	29.2%
COc1ccc(C2=NOC(Cn3nc(-c4ccccc4)cc3C(=O)NCc3cccc(Br)c3)C2)cc1 (stereo unspecified)	-12.8%
Cn1c(N2CCCCC2)cc(=O)n(C)c1=O	-10.1%
CCOC(=O)C1CCCN(C2CC(=O)N(c3ccccc3)C2=O)C1 (stereo unspecified)	30.8%
COC(=O)[C@@H]1C[C@@H]2CC[C@@H](O)C[C@@H]2N1Cc1ccccc1OS(=O)(=O)c1ccc(C)cc1	26.6%
Cc1cccc(-c2noc(CCCC(=O)NCC3CCCO3)n2)c1 (stereo unspecified)	16.8%
O=C(c1cccc(S(=O)(=O)NCc2ccccc2)c1)N1CCN(c2ccccc2)CC1	17.1%
Cc1ccn2c(=O)nc(SCC(=O)Nc3ccc4c(c3)OCO4)nc2c1	25.1%
O=C(COC(=O)c1ccc([N+](=O)[O-])cc1)Nc1ccc(Cl)cn1	34.3%
O=C(COc1ccccc1Cl)Nc1ccc(Cl)cn1	29.8%
O=C(COc1ccc(Cl)cc1Cl)Nc1ccc(Cl)cn1	61%
Cc1ccc(C(=O)OCC(=O)Nc2ccc(Cl)cn2)s1	35.7%
c1ccc(-c2nnc(OCC3CCCO3)c3ccccc23)cc1 (stereo unspecified)	4.74%

Structure (SMILES)	inhibition
CCOc1ccc(C(=O)N/N=C/c2ccc(SC)cc2)cc1	7.39%
COc1ccc(Br)cc1S(=O)(=O)N1CCN=C1c1ccccc1	9.49%
CCOC(=O)c1c[nH]c2c(C)ccc(Cl)c2c1=O	5.99%
O=C(/C(=C/O)N=Nc1ccccc1)c1cccs1	29.9%
Cc1cccc(N=N/C(=C\O)C(=O)c2cccs2)c1	23.2%
CC1CCN(C(=O)CCCNC(=O)Cn2cnc3sc4c(c3c2=O)CCCC4)CC1	-3.59%
Cc1onc(-c2c(F)cccc2Cl)c1C(=O)NCCc1ccncc1	-2.23%
O=C(NCc1cccc2[nH]ccc12)C1CCC(=O)N(CCc2ccc(Cl)cc2)C1 (stereo unspecified)	14.7%
CN1C[C@@H]2C[C@@H](C3=Cc4cc(Cl)ccc4OC3)N3CCC[C@@]23C1=O	8.63%
CN(CC(=O)Nc1ccccc1N1CCOCC1)CC(=O)Nc1ccc(F)c(F)c1F	7.73%
CCCC(=O)NC(Nc1ccc(S(=O)(=O)Nc2cc(C)on2)cc1)(C(F)(F)F)C(F)(F)F	69.8%
CC(/C=C/c1ccc2c(c1)OCO2)=N\NC(=O)C(O)c1ccccc1 (stereo unspecified)	-1.85%
CC(/C=C/c1ccccc1F)=N\NC(=O)C(C)C	13.2%
O=C(N/N=C/c1ccc2c(c1)OCO2)C1COc2ccccc2O1 (stereo unspecified)	69.6%
C/C(=N/NC(=O)c1ccccc1)C(=O)O	21.7%
CC(/C=C/c1ccccc1)=N/NC(=O)CNC(=O)c1ccc2c(c1)OCO2	-0.44%
CC(/C=C/C=C/c1ccccc1)=N/NC(=O)c1ccc2c(c1)OCCO2	11.1%
O=C(COc1cc(F)ccc1[N+](=O)[O-])Nc1cccc(S(=O)(=O)NC2=NCCC2)c1	-15.8%
C=CCSc1nccc(=O)[nH]1	17.7%
COc1ccc(CCNC(=O)NC(C(F)(F)F)C(F)(F)F)cc1OC	-0.6%
